This is a sample that favours compounds with a hit; in the whole collection about 21% have one here.
NS1 inh – blocks influenza NS1 protein function; Potency, µM (doses to about 46.1 µM), for the others: top-dose activity, positive = more growth; 270,000 compounds, 0.4% hits; calls by dose curve; also: potency is read from the fitted curve at half-maximal effect; actives are rising curves; nearly all actives have a fitted effect of over 50% in size
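Read-out: OD600 growth recovery of NS1-expressing budding yeast. Cells grown overnight at 30C in -URA glucose medium, washed, resuspended and diluted 1:100 in 2% galactose assay medium, pH 6.0. Same strain lacking NS1 served as positive control.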
Shiga inhibitor – blocks Shiga toxin action in Vero cells | inhibition, % at 38.7 µM | 290,000 compounds, 9.2% hits | AID 2315 | Vero cells, Shiga toxin protein synthesis inhibition reporter; in the data active = inhibition mostly above about 28%, no sharp cut-off; inactive = mostly below about 43%; also: 0% is about no effect
Sm TGR block – S. mansoni TGR enzyme inhibition | Q962Y6 | purified TGR, DTNB reduction, TNB absorbance 405 nm | Potency, µM (doses to about 114 µM), inactives show top-dose activity change, negative = inhibition, hits mostly inhibitors | 360,000 compounds, 3% hits; also: potency is read from the fitted curve at half-maximal effect; % is scaled to controls: 0 for no effect and ±100 for the full control effect; nearly all actives have a fitted effect of over 60% in size
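First, TGR (20 nM dispensed) and NADPH were mixed with compound. Second, a 15 min room-temperature incubation followed. Third, further NADPH and then DTNB were added to start the reaction. Finally, TNB absorbance was monitored kinetically.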
Cycloheximide cs – counter-screen hit for Shiga toxin inhibitors, cycloheximide; cell reporter, cycloheximide protein synthesis inhibition counterscreen; max response, %; 300,000 compounds, 12% hits; AID 2314; in the data active = max response mostly above about 13%, no sharp cut-off; inactive = mostly below about 14%; also: read at 38.3 µM for the half of the compounds with a filed dose; 0% is about no effect
Pf growth 48h – inhibits P. falciparum growth in the first generation, 48 h; P. falciparum luciferase growth in erythrocytes, 48 h; Potency, µM (series often up to 28.7 µM), inactives show at the top dose activity change, negative = inhibition, usual class: inhibitors; 310,000 compounds, 5.9% hits; AID 504832; also: potency is read from the fitted curve at half-maximal effect; % is scaled to controls: 0 for no effect and ±100 for the full control effect
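Growth was read as firefly luciferase luminescence after a 48 h, 37 C, 5% CO2 exposure of compounds to reporter-bearing P. falciparum cultures (0.1% parasitemia, 2% hematocrit final) in Albumax-supplemented RPMI 1640.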
Pf growth 96h – inhibits malaria parasite growth, 96 h; Potency, µM (highest dose often 28.7 µM), inactives show at the highest dose activity change, negative = inhibition, most hits filed as inhibitors; P. falciparum luciferase reporter growth, 96 h; AID 504834; 320,000 compounds, 6.9% hits; also: potency is read from the fitted curve at half-maximal effect; % is scaled to controls: 0 for no effect and ±100 for the full control effect
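Luminescence readout: decreased luciferase signal marks inhibited growth of reporter-expressing P. falciparum in infected red cells (2% hematocrit, 0.05% parasitemia final), exposed to compound two generations (96 h, 37 C, 5% CO2).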
* hit, by the source's call; u = inconclusive; x = no result given. Unless noted, calls follow the shape of the dose curve; as a rule, active = well fitted curve in the direction sought with a large enough effect; inconclusive = small, poorly fitted or top-dose-only effect, or another doubt; inactive = no such curve, though single readings can be large; an effect the other way counts as inactive or inconclusive.

SMILES	NS1 inh	Shiga inhibitor	Sm TGR block	Cycloheximide cs	Pf growth 48h	Pf growth 96h
O=C(c1cccs1)c1coc2ccc(O)c(CN(CCO)CCO)c12	4%	63*	-30%	17*	x	2.1µM*
COCCCc1cc(F)c(S(=O)(=O)N2CCN(S(=O)(=O)c3ccc4c(c3)OCCO4)CC2)cc1F	x	-2	x	-1	x	x
O=C(c1ccccc1)c1coc2ccc(O)c(CN3CCOCC3)c12	0%	22	1%	16	u	11%
CCOC(=O)c1cc2c(=O)c3cc(C)ccc3oc2nc1C	1%	52*	-1%	40*	245%	332%
CC(C)N1CSC(=S)N(Cc2ccccc2)C1	x	29	28µM*	16	10%	4%
Cc1noc(C)c1COc1ccccc1C(=O)NC(C)c1ccc(Cl)cc1 (configuration not stated)	x	x	-3%	x	13µM*	5.2µM*
CCc1cc2c(cc3c(=O)n(CC(=O)NC4CCC(C)CC4)nc(CC)n32)s1 (configuration not stated)	x	x	8%	x	x	x
CN(C(=O)COC(=O)c1ccccc1OCc1ccc(F)cc1)C1CCS(=O)(=O)C1 (configuration not stated)	x	x	-2%	x	-19%	-14%
CCOC(=O)C1C(c2cccc(F)c2)NC(=S)NC1(O)C(F)(F)F (configuration not stated)	24%	-73	5%	-1	8%	-29%
Cc1ccc2c(=O)c3ccccc3n(CCCN)c2c1C	x	-8	x	-3	x	x
Cc1cc(-c2nnc(SCC(=O)Nc3ccccn3)o2)no1	x	-7	6%	0	89%	10%
Clc1ccc(-c2ccc(SCc3ccccn3)nn2)cc1	-9%	59*	10%	41*	172%	u
Cc1nnc(SCC(=O)Nc2nsc(-c3ccc(C(C)(C)C)cc3)n2)s1	-70%	32	-1%	23*	x	u
CCOc1ccc(CN(C)C(=O)c2ccc3ccccc3n2)cc1	-16%	14	8%	-2	3%	38%
COc1ccc(C(=O)NNC(=O)c2ccccc2[N+](=O)[O-])cc1	6%	37*	3%	32*	122%	13µM*
Cc1ccc(-c2nn(-c3ccc(F)cc3)cc2C(=O)N(C)CC(=O)Nc2ccc(N3CCOCC3)cc2)cc1	x	x	-4%	x	-19%	u
O=[N+]([O-])c1cc(N=Nc2ccc3ccccc3c2)ccc1O	3%	x	-18%	13*	150%	77%
COCCn1c(SCC(=O)Nc2ccc(Br)cc2)nc2c([nH]c3ccccc32)c1=O	x	x	8%	x	x	x
CCOc1ccc2nc(N3C(=O)CNC3=S)sc2c1	-38%	46*	-2%	35*	-21%	u
C=Cc1ccc(Cn2ccn(-c3ccc(F)c(F)c3)c(=O)c2=O)cc1	x	x	1%	x	x	x
COc1cccc(NC(C)C(=O)N2CC(C)OC(C)C2)c1 (configuration not stated)	-1%	-9	11%	1	-1%	u
CC(C)(CCO)Nc1ncnc2onc(-c3ccc(F)cc3)c12	2%	33	10%	1	-7%	1%
CN(C(=O)c1cccs1)C1(C)CCS(=O)(=O)C1 (configuration not stated)	11%	-12	4%	-2	22%	10µM*
CC(=O)C1=C(C)NC(SCC(=O)c2ccc(F)cc2)=C(C#N)C1CC(C)C (configuration not stated)	u	88*	u	63*	u	8.3µM*
Nc1ccccc1NC1=CC(=O)CC(c2ccccc2)C1 (configuration not stated)	x	45	6%	22*	24%	u
Nc1nonc1-c1nc2ccccc2n1Cc1ccc(Br)cc1	x	x	1%	x	x	x
CCOc1ccc(/C=N/NC(=S)NC2CC3C=CC2C3)cc1 (configuration not stated)	10%	12	-9%	2	u	8.3µM*
COC(=O)c1[nH]c2ccc(Cl)cc2c1NC(=O)Oc1ccccc1	-54%	56*	-27%	40*	133%	275%
C/C(CC(=O)Nc1cc(C)ccn1)=N\NC(=O)c1cccc(F)c1	3%	110*	99%	31*	37%	3%
